Hits are enriched below; roughly 3.1% of the tested compounds scored in any of these assays.
FGF22 binding = FGF22 (human) thermal shift binding | AID 651658 | 340,000 tested, 1.5% active | Q9HCT0 | recombinant FGF22 thermal shift, SYPRO orange fluorescence; percent of sucrose octasulfate shift, DMSO zero | activity (Tm shift, normalised), % at 9.99 µM;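 active means mean Tm shift, scaled 0 neutral to 100 positive control, at about 1.3% or above, every replicate too, limit read from the data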
ERAP1 HTS inh = inhibitors of human ERAP1 aminopeptidase; AID 652197; recombinant ERAP1, Leu-AMC fluorescence, 60 min; 340,000 tested, 0.15% active; Q9NZ08; inhibition, % at 10.7 µM;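 active means mean replicate inhibition of at least 30%, or all replicates individually reaching that 30% level; inactive means mean below 30% and not every replicate reaching it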
SIRT5 block = sirtuin-5 (human) deacylase inhibition | AID 652115 | 330,000 tested, 1.1% active | Purified SirT5, succinyl-peptide AMC, trypsin-coupled fluorescence | Q9NXA8 | inhibition, % at 15 µM; in the data active means inhibition above about 15%
Target sequence (Q9NXA8 whole entry, looked up): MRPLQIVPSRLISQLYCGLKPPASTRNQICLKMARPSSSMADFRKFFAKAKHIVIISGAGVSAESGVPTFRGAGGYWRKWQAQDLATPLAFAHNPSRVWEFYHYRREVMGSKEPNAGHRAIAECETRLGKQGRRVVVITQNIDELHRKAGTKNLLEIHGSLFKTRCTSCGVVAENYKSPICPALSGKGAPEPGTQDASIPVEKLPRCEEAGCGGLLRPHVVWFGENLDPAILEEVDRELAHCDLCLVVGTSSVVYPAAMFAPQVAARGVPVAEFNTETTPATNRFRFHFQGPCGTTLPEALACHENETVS
CASP6 VEID inh = inhibitors of human caspase-6 | purified caspase-6, Z-VEID-R110 cleavage fluorescence | inhibition, % at 12.5 µM | 350,000 tested, 0.53% active;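 active means mean inhibition across replicates at least about 35%, with every replicate also reaching that limit, limit read from the data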
Target sequence (P55212 24-179 limits assumed): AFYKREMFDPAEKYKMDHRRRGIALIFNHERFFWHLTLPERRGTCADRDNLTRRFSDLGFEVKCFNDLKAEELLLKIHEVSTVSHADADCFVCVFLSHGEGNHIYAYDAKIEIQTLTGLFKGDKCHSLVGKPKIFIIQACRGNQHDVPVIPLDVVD
Target sequence (P55212 194-293 limits assumed): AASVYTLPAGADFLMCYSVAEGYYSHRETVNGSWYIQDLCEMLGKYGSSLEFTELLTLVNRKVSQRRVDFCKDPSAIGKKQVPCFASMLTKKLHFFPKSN
Each line names hits and unclear results; the compound was inactive in the other large screens; ! = repeats disagree.

CN(C[C@@H]1N[C@H](CO)[C@@H]1c1ccc(-c2ccccc2)cc1)C(=O)C1CCC1	none (no result: FGF22 binding)
C[C@H](CO)N1C[C@H](C)[C@@H](CN(C)CC2CCCCC2)Oc2c(NC(=O)CCCCCC(=O)Nc3ccccc3N)cccc2C1=O	SIRT5 block 19 (no result: FGF22 binding)
O=C1CC(c2ccc(O)c(O)c2)Oc2c1ccc(O)c2O (stereo not given)	CASP6 VEID inh 75.3
CCOC(=O)Cc1csc(NC(=O)Cc2ccccc2[N+](=O)[O-])n1	none
Cc1ccc(C(=O)NC2CCCc3c2cnn3-c2ccc(F)cc2F)cn1 (stereo not given)	SIRT5 block 20
CCCN1[C@@H]2c3ccc(C4=CCCC4)c(=O)n3C[C@@H]2[C@@H](CO)[C@@H]1C(=O)NCC	SIRT5 block 18
CCc1cc2c(=O)c(-c3cnn(-c4ccccc4)c3)c(C)oc2cc1OCC(=O)Nc1ccc(F)c(F)c1	none
COc1ccc(C(=O)NC(=S)Nc2cc3oc4ccccc4c3cc2OC)cc1	FGF22 binding 44
N#C/C(=C\c1ccc2c(c1)OCO2)C(=O)NCc1ccco1	none
O=C(c1ccccn1)N1CC[C@H]2[C@H](CO)Nc3ccc(-c4ccc(F)cc4)cc3[C@H]21	none (no result: SIRT5 block)
COc1ccc(/C=N/NC(=S)Nc2cccc(C(=O)O)c2)cc1	none (no result: FGF22 binding)
C[C@H](CO)N1C[C@H](C)[C@@H](CN(C)Cc2ccc(Oc3ccccc3)cc2)Oc2c(NC(=O)CCCCCC(=O)Nc3ccccc3N)cccc2C1=O	SIRT5 block 22
CC(C)Cn1c(-c2cc(Br)ccc2F)nc2c1c(=O)[nH]c(=O)n2CC(C)C	FGF22 binding 2.3
CCCCCN(C(=O)CCC(=O)OC(C)C(=O)NC1CCCCC1)c1c(N)n(CCCC)c(=O)[nH]c1=O (stereo not given)	CASP6 VEID inh 43 (no result: FGF22 binding)
CC(=O)N(C)C[C@H]1Oc2cc(C#CCC(C)C)ccc2S(=O)(=O)N([C@@H](C)CO)C[C@@H]1C	none
COc1cc(C(=O)NC2CCCCC2)ccc1OCc1ccc(Cl)cc1Cl	FGF22 binding 43
C[C@@H]1CN([C@H](C)CO)S(=O)(=O)c2ccc(C#Cc3ccccc3F)cc2O[C@H]1CN(C)C(=O)c1ccc2c(c1)OCO2	SIRT5 block 36!
Cn1c(NC(=O)c2ccc(C(C)(C)C)cc2)cc(=O)n(C)c1=O	none
Cc1cc(C([O-])=C(C(=S)Nc2ccccc2)[n+]2ccccc2)c(C)n1-c1ccccc1	none (no result: SIRT5 block)
O=C(CCN1C(=O)c2cccc3cccc(c23)C1=O)Nc1ccccc1	FGF22 binding 43
C[C@H]1CCCCO[C@H](CN(C)C(=O)Cc2ccccc2)[C@@H](C)CN([C@@H](C)CO)C(=O)c2cc(NC(=O)C3CCCCC3)ccc2O1	none (no result: ERAP1 HTS inh, SIRT5 block, CASP6 VEID inh)
CC(=O)N(C)C[C@H]1Oc2cc(C3=CCCC3)ccc2S(=O)(=O)N([C@@H](C)CO)C[C@H]1C	none
O=C(CN1C(=O)S/C(=C/C=C/c2ccccc2)C1=O)Nc1ccc(C(=O)O)cc1	none
C[C@H]1CN([C@@H](C)CO)S(=O)(=O)c2ccc(-c3cccnc3)cc2O[C@H]1CN(C)Cc1cncnc1	none
C[C@H](CO)N1C[C@H](C)[C@H](CN(C)C(=O)Nc2ccccc2)Oc2ccc(NC(=O)Nc3ccc(F)cc3)cc2CC1=O	none
CN(C)C(=O)C[C@H]1CC[C@@H]2[C@H](COC[C@@H](O)CN2C(=O)c2ccncc2)O1	SIRT5 block 16
O=C(CCc1nnc(C2(c3ccc(Cl)cc3)CCC2)o1)NC1CC1	FGF22 binding 44
COc1ccccc1-c1ccc2c(c1)O[C@@H](CN(C)Cc1ccc3c(c1)OCO3)[C@H](C)CN([C@@H](C)CO)S2(=O)=O	SIRT5 block 23
C[C@@H]1CN([C@@H](C)CO)S(=O)(=O)c2ccc(C#C[C@@H](C)O)cc2O[C@@H]1CN(C)Cc1ccc(-c2ccccc2)cc1	SIRT5 block 23.6
O=C(NCc1ccccc1F)C1CCC(=O)N(Cc2ccc(Cl)cc2)C1 (stereo not given)	none
C/C=C/c1ccc([C@H]2[C@@H](CO)N(CCC(F)(F)F)C23CN(C(=O)CC)C3)cc1	none
Cc1ccccc1OCC(=O)NNC(=O)CCN1C(=O)c2ccccc2C1=O	FGF22 binding 43
CN(C)S(=O)(=O)c1ccc(NC(=O)CCNC(=O)c2ccc([N+](=O)[O-])cc2)cc1	FGF22 binding 43
C[C@H]1CN([C@@H](C)CO)C(=O)c2cc(NC(=O)c3ccncc3)ccc2O[C@H]1CN(C)C(=O)Nc1cccc2ccccc12	none
O=C(CC(=O)Nc1ccc(Cl)cc1Cl)Nc1ccc(Cl)cc1Cl	none
CCN(CC)S(=O)(=O)c1ccc(NC(=O)C2CCCO2)cc1 (stereo not given)	none
O=C(C[C@@H]1C=C[C@@H](NC(=O)Nc2cc(F)ccc2F)[C@H](CO)O1)NCc1ccc2c(c1)OCO2	none
Oc1ccc(NCc2ccc(OCc3ccccc3)cc2)cc1	none (no result: CASP6 VEID inh)
Cc1noc(C)c1NC(=O)Nc1ccc2c(c1)C(=O)N([C@H](C)CO)C[C@@H](C)[C@H](CN(C)S(=O)(=O)c1cccs1)O2	none
CC(=O)Nc1nc(=O)c2ccccc2s1	ERAP1 HTS inh 33
CO[C@@H]1CN(C)C(=O)c2cc(NC(=O)C3CC3)ccc2OC[C@H](C)N(C(=O)CN2CCOCC2)C[C@H]1C	none (no result: ERAP1 HTS inh, CASP6 VEID inh)
Cc1ccc(CNC(=O)COC(=O)CCC(=O)c2cccs2)cc1	SIRT5 block 19
COc1cccc(S(=O)(=O)N2CCCCN3[C@H](CO)[C@@H](c4ccc(C#CC(C)C)cc4)[C@@H]3C2)c1	none
C[C@H]1CN([C@@H](C)CO)S(=O)(=O)c2ccc(C#CC3CC3)cc2O[C@@H]1CN(C)Cc1ccccc1F	SIRT5 block 17
NNC(=O)c1cc(O)c(O)c(O)c1	CASP6 VEID inh 77
C[C@@H]1CN([C@@H](C)CO)C(=O)Cc2cc(NS(=O)(=O)c3ccc(F)cc3)ccc2O[C@@H]1CN(C)Cc1ccc(C(F)(F)F)cc1	SIRT5 block 18
CCOc1ccccc1NC(=O)COC(=O)Cc1cccs1	none
COCC(=O)Nc1ccc2c(c1)C(=O)N(C)[C@H]1CC[C@@H](CC(=O)NCc3ccccc3Cl)O[C@H]1CO2	none (no result: ERAP1 HTS inh, SIRT5 block, CASP6 VEID inh)
C[C@@H]1CN([C@@H](C)CO)S(=O)(=O)c2ccc(/C=C/c3ccccc3)cc2O[C@H]1CN(C)C(=O)Nc1ccc(F)cc1	FGF22 binding 1.6
C[C@H](CO)N1C[C@H](C)[C@@H](CN(C)Cc2ccc(F)cc2)Oc2cc(C#CC3CC3)ccc2S1(=O)=O	none
N=C1S/C(=C\c2ccc(-c3ccccc3C(=O)O)o2)C(=O)N1c1ccc2c(c1)OCO2	none
Cc1cccc2sc(NC(=O)CN3C(=O)C4CC=CCC4C3=O)nc12 (stereo not given)	FGF22 binding 43.9
C[C@@H]1CCCCO[C@H](CN(C)S(=O)(=O)c2ccc(F)cc2)[C@@H](C)CN([C@@H](C)CO)C(=O)c2cc(NS(=O)(=O)c3ccc(Cl)cc3)ccc2O1	SIRT5 block 17 (no result: FGF22 binding)
O=C(NCCc1ccc(F)cc1)c1coc(=O)c(Br)c1	none
